PubChem BioAssay AID743279 (National Center for Advancing Translational Sciences (NCATS), 2014)
Hit rate of the full screen: of about 360,000 compounds, about 17,000 (4.7%) were called active. Roughly 5% stayed inconclusive and do not appear here. Many of the other results were omitted from the sample, so actives are more common in it than they were. A number with no mark means an inactive call. Cut-off read from the data, not from the text of the source: active = activity change below about -50%; inconclusive = mostly about -30% to -49%; inactive = weaker than that.

Assay: qHTS for Inhibitors of Inflammasome Signaling: IL-1-beta AlphaLISA Primary Screen
Settings: THP-1 LPS/ATP IL-1B secretion, 16 h; at 57.5 µM, active compounds read low
Method in brief: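 Secreted IL-1B measured by AlphaLISA bead assay after 16 h compound exposure of THP-1 cells; compounds (final up to 57.5 uM) added 1 h before LPS (250 ng/mL) and ATP (1.25 mM) stimulation; lower signal means less secretion.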
% is set by controls: 0 for no effect and ±100 for the full control effect.

| SMILES | activity change |
| --- | --- |
| Cc1cc(C)cc(OCC(=O)NCc2cc(C)nc3ccccc23)c1 | 14.8% |
| CN(CCc1ccccc1)c1ccc([N+](=O)[O-])cn1 | 25.8% |
| O=[N+]([O-])c1ccc(N2CCOCC2)cc1 | -12% |
| FC(F)(F)Oc1ccc(NC(=S)NCc2ccccc2)cc1 | -95% (active) |
| O=C(CCN1C(=O)c2ccccc2C1=O)C1=NN[C@@H]2C(=O)N(c3ccc(F)cc3)C(=O)[C@H]12 | 5.83% |
| CN(c1ccccc1)S(=O)(=O)c1cccc(NC(=O)Cc2c(F)cccc2Cl)c1 | 0% |
| CCOC(=O)COc1nc(C)cc(C(F)(F)F)c1C#N | -4.72% |
| Cc1cc(NC(=O)CCC(=O)N(c2cccc(F)c2)C(C(=O)NC2CCCC2)c2ccncc2)no1 (stereo not given) | 10.2% |
| COc1cccc(-c2noc(C3CCCN(C(=O)c4ccc(F)cc4)C3)n2)c1 (stereo not given) | -17.2% |
| Cc1sc2nc(-c3ccccc3F)oc(=O)c2c1C | 43.9% |
| CN(C)c1ccc(/C=N/Nc2cc(N3CCOCC3)nc(N3CCOCC3)n2)cc1 | -1.5% |
| O=C1OCCN1C(=O)[C@H]1[C@H](c2ccc(Cl)cc2)C(c2cccc(Cl)c2)=NN1c1ccc(Br)cc1 | -23.1% |
| CCCC[C@@H]1CN=C(N)N1CCc1cc(C(F)(F)F)cc(C(F)(F)F)c1 | -103% (active) |
| O=C1CCC/C=C\C[C@@H](CC(=O)N(CCO)Cc2ccccc2)C(=O)NCCO1 | 36.5% |
| Cc1nc2ccc(C(=O)N(C)CC3CCCN(CCc4ccc(Cl)cc4)C3)cc2[nH]1 (stereo not given) | 8.01% |
| CC1CCCC(C)N1C(=O)COC(=O)c1ccccc1C(=O)c1ccccc1 (stereo not given) | -9.64% |
| COc1ccc(C2(C)NC(=O)N(CC(=O)c3ccc4c(c3)OCO4)C2=O)cc1 (stereo not given) | 6.28% |
| Cc1cc(C)cc(NC(=O)C(c2ccccc2)N2CCN(CC(=O)N3CCCC3)CC2)c1 (stereo not given) | 15.8% |
| CC(C)c1ccc(N2CC(C(=O)Nc3nccs3)CC2=O)cc1 (stereo not given) | -0.66% |
| CC(Nc1nc(N2CCN(CCO)CC2)nc2ccccc12)c1ccccc1 (stereo not given) | -90.7% (active) |
| CC(C)C(C)(C#N)NC(=O)CSc1nc2scc(-c3ccccc3)c2c(=O)[nH]1 (stereo not given) | 18.7% |
| COc1ccc(C/C(C)=N/NC(=O)c2cc(C)oc2C)cc1 | -3.42% |
| Cc1ccnc(NC(=O)c2ccc(Cl)c([N+](=O)[O-])c2)c1 | -78.4% (active) |
| C=CCOc1ccc(Cl)cc1CNCCCN1CCOCC1 | -12.8% |
| Cc1cc(Cl)ccc1C(=O)C1CCCN(C(=O)c2ccc3c(c2)OCO3)C1 (stereo not given) | -15.9% |
| COc1ccc(C(C)=O)cc1COc1ccc(Cl)c(C)c1 | -8.14% |
| CC1(C(=O)NCc2ccccc2)CSCC(=O)N1CCCn1ccnc1 (stereo not given) | -3.98% |

| SMILES | activity change |
| --- | --- |
| Cc1oc2c(c1C(=O)N1CCOCC1)C(=O)c1ccccc1C2=O | -0.813% |
| O=C(NCCc1ccccc1)/C(=C\c1ccc([N+](=O)[O-])cc1)NC(=O)c1ccccc1 | 4.21% |
| COc1ccc(NC(=S)NCCN2CCC(C)CC2)cc1 | -11.9% |
| CN1CN(C)c2ccc([N+](=O)[O-])c3cccc1c23 | -18.1% |
| CN1C(c2ccc(F)cc2)=CS/C1=C(/C#N)c1nnc2n1-c1ccccc1SC2 | -68.6% (active) |
| CC1(C)Cc2ccccc2-c2nc(CN3CCOCC3)[nH]c(=O)c21 | 0% |
| Nc1c(C(=O)c2cccs2)sc2nsc(SCCN3CCCCC3)c12 | -95.7% (active) |
| CC(Cc1cccs1)N(Cc1ccc(Cl)cc1)C(=O)c1ccncc1 (stereo not given) | 20.4% |
| CCCCCOc1ccc(CSC2=NCCN2)cc1[N+](=O)[O-] | -93.2% (active) |
| C=CC(=O)Nc1ccc(Nc2ccnc(Nc3ccc(N4CCN(C)CC4)cc3)n2)cc1 | -83.2% (active) |
| CC1=NN(c2cccc(Cl)c2)C(=O)C12CC(C)=C(C)CS2 (stereo not given) | -78.4% (active) |
| O=C1c2ccncc2C(=O)N1C1CCCCC1 | -1.14% |
| O=C(c1ccc2ccccc2n1)N1CCN(c2ccccc2Cl)CC1 | -2.41% |
| COc1cccc(-c2ccc3c(c2)N(Cc2ccccc2OC)C(=O)C(C)S3)c1 (stereo not given) | 43.9% |
| O=C1Nc2ccccc2NC(c2ccc3c(c2)OCO3)=C1N(Cc1ccc(F)cc1)C(=O)c1ccco1 | -23.7% |
| Cn1c(Nc2ccc(F)cc2)nc2cc(-c3ccsc3)sc2c1=O | 19.8% |
| O=C(NCCO)c1cccc(-c2cccc3nccn23)c1 | 81.9% |
| N#C/C(=C(\O)CCl)c1nnc2n1CCCCC2 | 4.27% |
| CCCCCNC(=O)C1c2ccccc2Oc2ccccc21 | -3.75% |
| CCCCNC(=O)N1CCCC(N(C)CCc2ccc(OC)c(OC)c2)C1 (stereo not given) | 1.87% |
| CC(=O)Nc1ccc2c3c(ccc([N+](=O)[O-])c13)CC2 | 18.1% |
| COc1ccc(S(=O)(=O)N2CCN(C(=S)NCC3CCCO3)CC2)cc1OC (stereo not given) | 41.3% |
| Cc1ccc(F)c(S(=O)(=O)NC(=O)C2(C)CCN2C(=O)c2ccco2)c1 (stereo not given) | 24% |
| c1ccc(C(c2ccccc2)N2CCN(Cc3nnnn3C3CCCCC3)CC2)cc1 | 20.1% |
| CC1CCCCC1NC(=O)/C(C#N)=C/C=C/c1ccccc1[N+](=O)[O-] (stereo not given) | -103% (active) |
| COc1ccc(S(=O)(=O)N2CCC(C(=O)NCCC(=O)NCCc3cccc(F)c3)CC2)cc1 | -8.46% |
| COc1ccccc1-c1n[nH]nc1C1=CC(=O)CC(C)(C)C1 | -12.1% |

| SMILES | activity change |
| --- | --- |
| CC(C)C1CCN(C(=O)C2CCC(=O)N(C3CCCCCC3)C2)CC1 (stereo not given) | -3.63% |
| C[C@@H]1CN([C@H](C)CO)C(=O)CCCn2nncc2CO[C@@H]1CN(C)S(=O)(=O)c1cccc(C#N)c1 | 3.99% |
| Cc1ccc(-c2nn(-c3ccccc3)cc2C(=O)NCCCN2CCCC2=O)cc1 | 0% |
| CCc1c(N=O)c(-c2ccccc2)n(O)[n+]1[O-] | -4.78% |
| CCOc1cc(/C=N/NC(=O)c2c(C)nc3ccc(Cl)cn23)ccc1O | 11.7% |
| CCn1nc(C)c(CN2CCN(Cc3ccc(OC)c(C)c3C)C(CCO)C2)c1C (stereo not given) | 9.61% |
| CCCCCCCCN1C(=O)[C@H](CC(=O)NCc2cccc3ccccc23)C[C@@]2(C(=O)OC)CCCCC=C12 | -30% |
| CS(=O)(=O)N1CCCCC1c1cc(C(=O)NCc2ccccc2)no1 (stereo not given) | -18.8% |
| COc1ccc(NC(=O)N(C)C[C@@H]2OCc3cn(nn3)CCCC(=O)N([C@H](C)CO)C[C@H]2C)c(OC)c1 | 9.8% |
| CCOC(=O)[C@]12CCCC=C1N(CCC1=CCCCC1)C(=O)[C@H](CC(=O)N1CCN(C(=O)c3ccco3)CC1)C2 | -5.52% |
| O=C(/C=C/c1ccc(Cl)c([N+](=O)[O-])c1)c1ccc(O)cc1 | -99.9% (active) |
| COc1ccc(S(=O)(=O)N(C)C)cc1NC(=O)COC(=O)c1n[nH]c2ccccc12 | -8.2% |
| COc1cccc(CC2(CO)CCN(Cc3cnc(-c4cccc(C)c4)nc3)CC2)c1 | -64.4% (active) |
| CCOCCOC(=O)C1=C(C)NC(=O)NC1c1ccc2c(c1)OCO2 (stereo not given) | -7.25% |
| O=C(NCc1ccco1)c1cccc(-c2ccc3nncn3c2)c1 | 0% |
| C[N+](C)(C)CCNC(=O)c1c[nH]c2ccccc12 | 24.4% |
| CC(C)(C)OC(=O)NC(Cc1ccccc1)C(=O)NC(CSC1CCCCO1)C(=O)NN (stereo not given) | -12% |
| CC(C)(C)C1CCC(=O)N2CCC[C@]2(c2ccccc2)C1 (stereo not given in full) | 0.891% |
| Cc1ccc(S(=O)(=O)N2CCN(C(=O)Cc3sc(C)nc3-c3ccc(F)cc3)CC2)c(C)c1 | -50.5% (active) |
| Cc1cccc(N2CCN(C(=O)/C=C/c3ccco3)CC2)c1C | -12.5% |
| NS(=O)(=O)c1ccc(NC(=O)COC(=O)c2c3c(nc4ccccc24)/C(=C\c2ccc4c(c2)OCO4)CCC3)cc1 | -62.6% (active) |
| CC(=O)NC(C)(C)C1CC=C(C)/C(=N\O)C1 (stereo not given) | 3.35% |
| COC(=O)C1=CN(Cc2ccc(OC)c(OC)c2)C=C(C(=O)OC)C1c1cccs1 | 17.5% |
| COc1ccc(CC2c3cc(OC)c(OC)cc3CC[N+]2(C)CCC(=O)OCCCCCOC(=O)CC[N+]2(C)CCc3cc(OC)c(OC)cc3C2Cc2ccc(OC)c(OC)c2)cc1OC (stereo not given) | -63.5% (active) |
| CCNC(=O)C1(C)CCCN(C(=O)c2ccc3ccccc3n2)C1 (stereo not given) | -16.3% |
| COc1cc(NC(=O)C2=C(C)OCCS2)c(Cl)cc1C(=O)NCCCN1CCCC(C)C1 (stereo not given) | -28.6% |
